Sampled rows, rich in hits. Any-hit rate of the full collection: about 3.8%.
TIM10 inh: growth inhibitors of TIM10 yeast strain; S. cerevisiae TIM10 strain growth, BacTiter-Glo luminescence, 24 h; inhibition, % at 10 µM; 330,000 tested, 1.4% active; AID 463195;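 active = inhibition of 40% or more at the single tested concentration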;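 note: wild-type TIM10 isogenic control strain grown at permissive 25 °C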
tim10-1 inh: inhibits growth of tim10-1 mutant yeast | 330,000 tested, 2.2% active | inhibition, % at 20 µM | S. cerevisiae tim10-1 ts strain growth, BacTiter-Glo, 24 h | AID 463190;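 active = inhibition of at least 40%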;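 note: mutant grown at 25 °C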
NALP3 yeast inh: inhibitors of NALP3 inflammasome in yeast. Yeast reconstituted NLRP3/ASC/caspase-1, beta-gal luminescence, 24 h. inhibition, % at 10 µM. AID 2825. 330,000 tested, 0.39% active;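 active = inhibition of 50% or more; inactive = inhibition below 50%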
tim23-1 inh: tim23-1 yeast growth inhibition | S. cerevisiae tim23-1 growth, BacTiter-Glo luminescence, 24 h | inhibition, % at 20 µM | 330,000 tested, 1.3% active | AID 463212;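 active = growth inhibition of the mutant yeast at or above 50%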;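 note: temperature-sensitive mutant grown at 25 °C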
Yeast superoxide: lowers age-related superoxide in aged yeast cells. S. cerevisiae aged cells, superoxide DHE fluorescence; hits give low values. superoxide response (% of plate mean), % at 10 µM. AID 2690. 330,000 tested, 0.18% active;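 active = superoxide response under a set limit, about three screen SD below normal, cut at about 65% in these data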;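 note: yeast aged for seven days with compound at 30 °C before DHE staining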
Superoxide pick: confirmation of caloric restriction mimetics inhibiting yeast age-related superoxide; shares compounds with Yeast superoxide; S. cerevisiae aging, superoxide DHE fluorescence; hits give low values; superoxide response (% of plate), % at 10 µM; 850 tested, 1% active; AID 434994;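 active = superoxide signal below 65% of the plate average of sample wells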;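 note: cells aged with compound for 7 days at 30 degrees C before staining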
DHE counter: counter-screen for compounds affecting DHE oxidation and fluorescence in yeast. shares compounds with Yeast superoxide. S. cerevisiae BY4741, flow cytometry; hits give low values. fluorescence response, % at 10 µM. 850 tested, under 10 active. AID 435000;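 active = fluorescence response below 15%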;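 note: lower means stronger quenching of DHE signal or ROS scavenging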
Each line names hits and unclear results; the compound was inactive in the other large screens (follow-up assays come after a bar, where shown).

CC(=O)Oc1ccc(Nc2ccccc2)cc1	Yeast superoxide 50 | Superoxide pick inactive | DHE counter inactive
Cc1ccc(S(=O)(=O)N2CCN(C(=O)C3COc4ccccc4O3)CC2)cc1C (stereo unspecified)	none
CC(C)c1ccc(NC(=O)Cn2c(=O)oc3ccccc32)cc1	Yeast superoxide 65 | Superoxide pick inactive | DHE counter inactive
Cc1noc(C)c1C(=O)N(CC(C)C)c1nc2ccccc2s1	Yeast superoxide 61 | Superoxide pick inactive | DHE counter inactive
COc1cccc(-c2cc3nc(-c4ccccc4)cc(=O)n3[nH]2)c1	none | Superoxide pick inactive | DHE counter inactive
O=C(CCn1cnc2ccccc21)N/N=C/c1ccc(O)cc1	Yeast superoxide 65 | Superoxide pick inactive | DHE counter inactive
Cc1csc(NC(=O)c2oc3ccccc3c2C)n1	none
CN(CCc1ccccn1)C(=O)Nc1ccc(Cl)cc1	none
CN1CCN(C(c2ccc(C(F)(F)F)cc2)c2ccc3cccnc3c2O)CC1 (stereo unspecified)	none
COc1ccc(C2C(C#N)=C(SC)NC3=C2C(=O)CC(C)(C)C3)cc1 (stereo unspecified)	none
CC(C)c1ccc(NC(=O)CSc2nnc(-c3ccccn3)n2C)cc1	none
COc1cccc(NS(=O)(=O)c2c(C)cc(C)cc2C)c1	none | Superoxide pick inactive | DHE counter inactive
CCN(CC(=O)Nc1c(F)cccc1F)C(=O)C1CC(=O)N(c2ccc3c(c2)OCCO3)C1 (stereo unspecified)	none
O=C(c1ccccc1)N1CCN(c2ccccc2F)CC1	none | Superoxide pick inactive | DHE counter inactive
O=C(OCCOc1ccc(Br)cc1)c1ccc(Cl)c(S(=O)(=O)N2CCOCC2)c1	none
COc1ccc(Cl)cc1NC(=O)C(C)N1CCN(c2ccccn2)CC1 (stereo unspecified)	none | Superoxide pick inactive | DHE counter inactive
O=C(CN1C(=O)NC2(CCCc3ccccc32)C1=O)c1ccc(Br)cc1 (stereo unspecified)	none
NC(=O)c1cc2ccccc2o/c1=N/NC(=O)c1cccc(Cl)c1	none
O=C(CCCN1C(=O)c2cccc3cccc(c23)C1=O)N1CCN(c2ccc(F)cc2)CC1	none
COc1ccc(/C=N/NC(=O)Cc2cc(OC)c(OC)cc2[N+](=O)[O-])cc1	none
CCCCCOC(=O)CSc1nnc(-c2cc(OC)c(OC)c(OC)c2)o1	none | Superoxide pick inactive | DHE counter inactive
COc1ccc(S(=O)(=O)N2CCOCC2)cc1NC(=O)COc1ccc2ccc(=O)oc2c1	none
COc1ccccc1OCC(=O)N/N=C/c1cccc2cccnc12	none
C=CCn1c(C(CC)CC)nc2ccccc21	none
N/C(=N\OC(=O)c1cc(Cl)ccc1Cl)c1ccncc1	none
Cc1nc2ccccn2c1C(=O)NNC(=O)Nc1cccc(C(F)(F)F)c1	Yeast superoxide 64 | Superoxide pick inactive | DHE counter inactive
CCCOC(=O)CSc1nnc(-c2cc(OC)c(OC)c(OC)c2)o1	none | Superoxide pick inactive | DHE counter inactive
CCc1ccc(NC(=O)CSc2nnc(-c3ccccn3)n2C)cc1	Yeast superoxide 65 | Superoxide pick inactive | DHE counter inactive
Cc1cc([N+](=O)[O-])ccc1NC(=O)C(C)N1CCN(c2ccccn2)CC1 (stereo unspecified)	none | Superoxide pick inactive | DHE counter inactive
Cc1cc(C)nc(-n2nc(C)cc2NC(=O)CNCc2ccccc2)n1	none
COc1ccccc1C1CCN(C(=O)c2ccc(Cl)cc2)CC1	Yeast superoxide 37 | Superoxide pick inactive | DHE counter inactive
CCOC(=O)C1CCN(c2c([N+](=O)[O-])c(C(Cl)Cl)nn2-c2ccccc2)CC1	none
CCSc1ncnc2sc3c(c12)CCC3	none
CN(C)C(CNC(=O)c1ccco1)c1cccs1 (stereo unspecified)	none
Cc1cc(OCC(=O)NCCc2c[nH]c3ccccc23)c2c(C)c(C)c(=O)oc2c1	none
Cc1cc(C)c(NC(=O)CN2C(=O)NC3(CCCCC3)C2=O)c(C)c1	none
O=C(NCc1cccnc1)c1ccccc1NS(=O)(=O)c1ccc(F)cc1F	none
COc1ccc(NS(=O)(=O)c2cccc(NC(=O)CCC(=O)c3ccc(Cl)cc3)c2)cc1	none
CCOC(=O)c1cccc(S(=O)(=O)N2CCCC2)c1	none | Superoxide pick inactive | DHE counter inactive
